Source: publication PMC10812921, “Transcriptional Coactivator BOB1 (OBF1, OCA-B) Modulates the Specificity of DNA Recognition by the POU-Domain Factors OCT1 and OCT2 in a Monomeric Configuration”

Experiments:
POU1 (OCT1 POU domain) = POU1 (OCT1 POU domain) (human, UniProt P14859 260-458); assay: EMSA-SELEX-seq; no BOB1; 20 mM Tris-HCl pH 7.6, 140 mM NaCl, 10% glycerol, 0.5 mM EDTA, 0.05% Triton X-100, 0.1 mg/mL BSA, 0.1 mg/mL poly(dI-dC), 5 mM DTT, room temperature, 20 min; high values mean tight binding; settings: protein: recombinant; dsDNA, one strand shown
How it was run: (§1)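 Tagged POU-domain proteins were expressed in E. coli BL21, purified under denaturing conditions and renatured. Then 30 ng was mixed with 300 ng of a PCR-amplified double-stranded random 35-nt library, with or without 28 ng coactivator protein, in 20 μL Tris–HCl pH 7.6 binding buffer for 20 min at RT. Complex bands were cut from native 6% PAGE, eluted and PCR-amplified over four rounds, then Illumina-sequenced. Binding preference is the percentage of sequenced 8-mers matching a motif pattern.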

POU2 (OCT2 POU domain) = molecular target: T1, POU2 (OCT2 POU domain) (human, UniProt P09086 175-386); assay: as above; settings: protein: recombinant; dsDNA, one strand shown
T1 sequence: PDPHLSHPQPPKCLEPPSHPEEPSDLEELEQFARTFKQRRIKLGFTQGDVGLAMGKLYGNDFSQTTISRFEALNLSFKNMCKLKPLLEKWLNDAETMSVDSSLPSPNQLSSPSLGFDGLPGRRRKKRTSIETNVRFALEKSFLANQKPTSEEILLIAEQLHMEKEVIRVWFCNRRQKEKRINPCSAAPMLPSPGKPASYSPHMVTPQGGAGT
How it was run: as §1

[1] = molecular target: POU1 (OCT1 POU domain);BOB1 (OBF1, OCA-B) (human;human, UniProt P14859;Q16633 260-458;1-256, |); assay: EMSA-SELEX-seq; with BOB1 (ternary complex band); 20 mM Tris-HCl pH 7.6, 140 mM NaCl, 10% glycerol, 0.5 mM EDTA, 0.05% Triton X-100, 0.1 mg/mL BSA, 0.1 mg/mL poly(dI-dC), 5 mM DTT, room temperature, 20 min; high values mean tight binding; settings: protein: recombinant;recombinant; copies: 1;1; dsDNA, one strand shown
How it was run: as §1

[2] = molecular target: T2, POU2 (OCT2 POU domain);BOB1 (OBF1, OCA-B) (human;human, UniProt P09086;Q16633 175-386;1-256, |); assay: as above; settings: protein: recombinant;recombinant; copies: 1;1; dsDNA, one strand shown
T2 sequence 1: T1 sequence
T2 sequence 2: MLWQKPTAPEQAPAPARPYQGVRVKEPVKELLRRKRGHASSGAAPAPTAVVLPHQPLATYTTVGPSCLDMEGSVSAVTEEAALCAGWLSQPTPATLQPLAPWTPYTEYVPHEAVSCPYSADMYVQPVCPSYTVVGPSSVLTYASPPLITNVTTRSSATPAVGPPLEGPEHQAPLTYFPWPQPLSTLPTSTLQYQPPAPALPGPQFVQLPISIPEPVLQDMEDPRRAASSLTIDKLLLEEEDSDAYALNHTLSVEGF
How it was run: as §1

Chain of POU1 (OCT1 POU domain) (P14859 260-458): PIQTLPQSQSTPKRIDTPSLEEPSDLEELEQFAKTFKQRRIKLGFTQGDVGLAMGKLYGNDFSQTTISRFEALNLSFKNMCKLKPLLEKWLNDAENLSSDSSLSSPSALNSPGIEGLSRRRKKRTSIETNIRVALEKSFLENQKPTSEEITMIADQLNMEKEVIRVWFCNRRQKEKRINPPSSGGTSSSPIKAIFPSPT

Sequence | binding signal (POU1 (OCT1 POU domain)) | binding signal (POU2 (OCT2 POU domain)) | binding signal [1] | binding signal [2]
AGAGCAAG | 0.0156 % of ANNNNAAN 8-mers | 0.0213 % of ANNNNAAN 8-mers | 0.0191 % of ANNNNAAN 8-mers | 0.0132 % of ANNNNAAN 8-mers
AGCACAAC | 0.0114 % of ANNNNAAN 8-mers | 0.0132 % of ANNNNAAN 8-mers |  | 0.0124 % of ANNNNAAN 8-mers
AAGTAAAT | 0.19 % of ANNNNAAN 8-mers | 0.146 % of ANNNNAAN 8-mers | 0.227 % of ANNNNAAN 8-mers | 0.147 % of ANNNNAAN 8-mers
ACCCCAAG |  | 0.0115 % of ANNNNAAN 8-mers | 0.0105 % of ANNNNAAN 8-mers | 
ACCGCAAC | 0.0114 % of ANNNNAAN 8-mers |  |  | 0.0157 % of ANNNNAAN 8-mers
AACCTAAC | 0.013 % of ANNNNAAN 8-mers |  |  | 0.0132 % of ANNNNAAN 8-mers
ATGGCAAA | 0.0774 % of ANNNNAAN 8-mers | 0.057 % of ANNNNAAN 8-mers | 0.113 % of ANNNNAAN 8-mers | 0.0776 % of ANNNNAAN 8-mers
AACCTAAT | 0.0534 % of ANNNNAAN 8-mers | 0.0875 % of ANNNNAAN 8-mers | 0.0386 % of ANNNNAAN 8-mers | 0.0438 % of ANNNNAAN 8-mers
ACCATAAT | 0.082 % of ANNNNAAN 8-mers | 0.0967 % of ANNNNAAN 8-mers | 0.0367 % of ANNNNAAN 8-mers | 0.0495 % of ANNNNAAN 8-mers
AACCCAAG | 0.0111 % of ANNNNAAN 8-mers | 0.015 % of ANNNNAAN 8-mers | 0.0144 % of ANNNNAAN 8-mers | 
ACGCCAAC |  | 0.0115 % of ANNNNAAN 8-mers | 0.0121 % of ANNNNAAN 8-mers | 
ACCACAAC | 0.0107 % of ANNNNAAN 8-mers | 0.0132 % of ANNNNAAN 8-mers |  | 
ATGCGAAA | 0.0835 % of ANNNNAAN 8-mers | 0.0926 % of ANNNNAAN 8-mers | 0.0648 % of ANNNNAAN 8-mers | 0.0743 % of ANNNNAAN 8-mers
ATGCTAAA | 0.273 % of ANNNNAAN 8-mers | 0.293 % of ANNNNAAN 8-mers | 0.0691 % of ANNNNAAN 8-mers | 0.0817 % of ANNNNAAN 8-mers
AATCAAAA | 0.122 % of ANNNNAAN 8-mers | 0.099 % of ANNNNAAN 8-mers | 0.142 % of ANNNNAAN 8-mers | 0.0792 % of ANNNNAAN 8-mers
ACCGCAAG | 0.0114 % of ANNNNAAN 8-mers | 0.0127 % of ANNNNAAN 8-mers | 0.0176 % of ANNNNAAN 8-mers | 
AGCTCAAC |  | 0.0132 % of ANNNNAAN 8-mers | 0.0101 % of ANNNNAAN 8-mers | 0.0231 % of ANNNNAAN 8-mers
ACCCTAAC | 0.0107 % of ANNNNAAN 8-mers | 0.0121 % of ANNNNAAN 8-mers |  | 0.0157 % of ANNNNAAN 8-mers

Sequence | binding signal (POU1 (OCT1 POU domain)) | binding signal (POU2 (OCT2 POU domain)) | binding signal [1] | binding signal [2]
ATTCGAAG | 0.0564 % of ANNNNAAN 8-mers | 0.0656 % of ANNNNAAN 8-mers | 0.0464 % of ANNNNAAN 8-mers | 0.0405 % of ANNNNAAN 8-mers
AAACAAAG | 0.114 % of ANNNNAAN 8-mers | 0.0742 % of ANNNNAAN 8-mers | 0.165 % of ANNNNAAN 8-mers | 0.0892 % of ANNNNAAN 8-mers
AGCATAAG | 0.105 % of ANNNNAAN 8-mers | 0.129 % of ANNNNAAN 8-mers | 0.0441 % of ANNNNAAN 8-mers | 0.0627 % of ANNNNAAN 8-mers
ACAGCAAC | 0.0153 % of ANNNNAAN 8-mers | 0.0155 % of ANNNNAAN 8-mers | 0.014 % of ANNNNAAN 8-mers | 
ACCCAAAC |  |  | 0.0164 % of ANNNNAAN 8-mers | 0.0107 % of ANNNNAAN 8-mers
ACCACAAG | 0.0114 % of ANNNNAAN 8-mers | 0.0178 % of ANNNNAAN 8-mers | 0.0113 % of ANNNNAAN 8-mers | 
ACTGCAAC | 0.0114 % of ANNNNAAN 8-mers | 0.0155 % of ANNNNAAN 8-mers | 0.0199 % of ANNNNAAN 8-mers | 
AGGCCAAA | 0.029 % of ANNNNAAN 8-mers | 0.027 % of ANNNNAAN 8-mers | 0.0242 % of ANNNNAAN 8-mers | 0.0281 % of ANNNNAAN 8-mers
AACGCAAC | 0.013 % of ANNNNAAN 8-mers | 0.0201 % of ANNNNAAN 8-mers |  | 0.0182 % of ANNNNAAN 8-mers
ACCTCAAC |  |  | 0.0129 % of ANNNNAAN 8-mers | 0.0107 % of ANNNNAAN 8-mers
ACCTCAAG | 0.0141 % of ANNNNAAN 8-mers | 0.0127 % of ANNNNAAN 8-mers | 0.0156 % of ANNNNAAN 8-mers | 
ATCCGAAT | 0.0542 % of ANNNNAAN 8-mers | 0.0748 % of ANNNNAAN 8-mers | 0.0496 % of ANNNNAAN 8-mers | 0.066 % of ANNNNAAN 8-mers
ACGGTAAC | 0.0164 % of ANNNNAAN 8-mers | 0.0259 % of ANNNNAAN 8-mers | 0.0144 % of ANNNNAAN 8-mers | 0.0239 % of ANNNNAAN 8-mers
AGCCCAAC |  |  | 0.0105 % of ANNNNAAN 8-mers | 0.0124 % of ANNNNAAN 8-mers
ACCGAAAC | 0.0107 % of ANNNNAAN 8-mers | 0.0132 % of ANNNNAAN 8-mers | 0.0125 % of ANNNNAAN 8-mers | 
ATAATAAA | 0.194 % of ANNNNAAN 8-mers | 0.251 % of ANNNNAAN 8-mers | 0.117 % of ANNNNAAN 8-mers | 0.0999 % of ANNNNAAN 8-mers
ACCGGAAG |  | 0.0127 % of ANNNNAAN 8-mers |  | 0.0124 % of ANNNNAAN 8-mers
AATTTAAC | 0.17 % of ANNNNAAN 8-mers | 0.147 % of ANNNNAAN 8-mers | 0.117 % of ANNNNAAN 8-mers | 0.0982 % of ANNNNAAN 8-mers
